Most compounds without a hit are left out; they make up all but 1.2% or so of the library.
DUSP3 inh = inhibitors of human VHR1 phosphatase (DUSP3). P51452. recombinant VHR phosphatase, pNPP absorbance. inhibition, % at 13.3 µM. 290,000 compounds, 0.52% hits. AID 1654; in the data active means inhibition above about 50%
Target sequence (P51452 whole entry, looked up): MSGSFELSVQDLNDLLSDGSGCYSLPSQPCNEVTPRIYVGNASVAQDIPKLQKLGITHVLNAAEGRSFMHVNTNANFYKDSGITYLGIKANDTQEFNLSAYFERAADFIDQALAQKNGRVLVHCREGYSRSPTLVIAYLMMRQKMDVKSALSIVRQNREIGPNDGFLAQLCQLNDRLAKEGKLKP
BH1578 lux ind = induces V. cholerae light production without autoinducers | V. cholerae BH1578 lux reporter, luminescence, 6 h | activation, % at 18.7 µM | 350,000 compounds, 0.16% hits | AID 588436; in the data active means activation mostly above about 9.7%, no sharp cut-off
BioA inh = blocks M. tuberculosis BioA enzyme activity; purified M. tuberculosis BioA enzyme, plate reader; inhibition, % at 9.99 µM; 360,000 compounds, 0.096% hits; AID 602481; in the data active means inhibition above about 40%
TcdB inh = inhibitors of Clostridioides difficile toxin B glycohydrolase; 350,000 compounds, 0.24% hits; inhibition, % at 9.99 µM; AID 652162; P18177; TcdB glycohydrolase enzymatic assay, plate reader; in the data active means inhibition above about 10%
Yp Topo-I inh = Y. pestis Topo-I inhibition via cleavage products; activity, % at 10 µM; AID 504884; Y. pestis Topo-I cleavage product accumulation, plate reader; 360,000 compounds, 0.064% hits; in the data active means activity above about 50%, passing the limit was not always enough
PfHsp40 yeast = compounds rescuing yeast from Plasmodium falciparum HSP40 toxicity. S. cerevisiae expressing PfHsp40, growth rescue, ATP luminescence. growth rescue, % at 12.5 µM. 340,000 compounds, 0.68% hits. AID 504582; in the data active means growth rescue above about 28%, passing the limit was not always enough;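 further: yeast W303a lacking pdr1 and pdr3 grown in galactose medium; growth measured after three days at 30 °C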
* = called active by the depositor; i = inactive; / = no result shown; + = active, no number.

SMILES | DUSP3 inh | BH1578 lux ind | BioA inh | TcdB inh | Yp Topo-I inh | PfHsp40 yeast
Cc1ccc(CCNc2ncnc(Cl)c2N)cc1 | / | -1 | 3 | 2 | -1 | 733*
O=S(=O)(Nc1nc2ccccc2nc1NCCO)c1cccc(Cl)c1 | 18 | i | -3 | / | -4 | 0
CCCC(=O)Nc1ccc(C(=O)NNC(=O)c2cccs2)cc1 | 10 | 0 | -2 | 2 | -8 | -1
CC(C)c1cc(-c2cc(C(=O)NCc3ccccc3)on2)nc(NCC2CC2)n1 | 38 | 0 | -1 | 2 | 1 | 387*
O=C(NCc1ccccc1Cl)[C@H]1CCCN1C(=O)[C@H]1CCCN1 | / | / | / | 0 | / | /
Cc1ccccc1C(=O)Nc1cccc(NC(=S)NC(=O)c2cccs2)c1 | 14 | + | 0 | / | 3 | 0
C[C@@H]1CN(c2c(F)c(F)c3c(=O)c(C(=O)O)cn(C4CC4)c3c2F)C[C@H](C)N1 | 58* | -1 | 2 | 1 | -9 | 1
O=C(C[C@@H]1CC[C@@H](NS(=O)(=O)c2cccc(F)c2)[C@H](CO)O1)N1CCCCC1 | / | / | -2 | -1 | / | /
O=C(C[C@H]1CC[C@@H]2[C@H](COC[C@@H](O)CN2C(=O)c2ccccn2)O1)NC1CCC1 | / | / | -1 | 15* | / | /
COCCNc1cc(N)c([N+](=O)[O-])cc1[N+](=O)[O-] | 2 | i | / | 11* | -3 | 0
Cc1ccc(S(=O)(=O)N2CCCN(C(=O)c3cc4ccccc4[nH]3)CC2)cc1 | 50* | 1 | 1 | 1 | 14 | 1
O=C(NCCC1CCCCN1S(=O)(=O)c1ccccc1)C(=O)NCc1ccccc1F (stereo not drawn) | / | -1 | 1 | 2 | 4 | 1
Cc1ccc(C)c(NC(=S)N(CCc2nc3cc(C)c(C)cc3[nH]2)Cc2cccnc2)c1 | 53* | i | -1 | / | -9 | -2
Cc1cccc(OCCOC(=O)C2CCN(S(=O)(=O)c3cccs3)CC2)c1 | 9 | -1 | -2 | / | 27 | 102*
CCC(=O)OCC(=O)Nc1cc(C)c(C)cc1[N+](=O)[O-] | 51* | i | 1 | 1 | -2 | 0
CCOC(=O)N1CCC(NC(=O)c2cc(COc3ccccc3SC)on2)CC1 | 53* | i | -1 | 0 | 16 | -1
CCN(CC)C1CC(=O)N(c2cccc(Cl)c2)C1=O (stereo not drawn) | 22 | 0 | -1 | 0 | -1 | 79*
COc1ccc(Cl)cc1C(=O)CSc1nnnn1C1CCCC1 | -18 | 5 | -1 | / | 21 | 32*
Nc1ccc2c(c1)[nH]c(=O)c1cc(N)ccc12 | / | i | 2 | 21* | -7 | /
C[C@@H]1O[C@@H]1P(=O)(O)O | / | -1 | 1 | 0 | 0 | 12
C[C@@H]1CN([C@@H](C)CO)C(=O)c2cc(NC(=O)Nc3cccc4ccccc34)ccc2O[C@@H]1CN(C)C | / | / | 1 | 0 | / | /
CC(C)c1nc(SCC(=O)Nc2ccc(N3CCOCC3)cc2)c2ccccc2n1 | -5 | -1 | -1 | / | 3 | 25*
Oc1ccccc1N=Cc1c(O)ccc2oc3c(c12)CCCC3 | 9 | 0 | -2 | -1 | -5 | 190*
O=C(O)c1ccc(N=Cc2c(O)ccc3ccccc23)cc1 | -8 | 0 | -1 | 0 | -13 | -1
S=c1[nH]nc(CCc2nc3ccccc3[nH]2)n1-c1cccc(Cl)c1 | 1 | 1 | / | 2 | 5 | -1
SMILES | DUSP3 inh | BH1578 lux ind | BioA inh | TcdB inh | Yp Topo-I inh | PfHsp40 yeast
Cn1c(CSCc2ccc(Cl)cc2)n[nH]c1=S | 52* | i | -1 | 3 | 0 | -1
Cc1cc(C)c(C(=O)C(C)OC(=O)Cn2cnc3c2c(=O)n(C)c(=O)n3C)cc1C (stereo not drawn) | / | i | / | 1 | 7 | -1
CS(=O)(=O)N1CCN(C(=O)Cc2ccccc2Cl)CC1 | 28 | i | 0 | -4 | -12 | 0
CCOC(=O)c1c(C)[nH]c(N=Nc2cccc(OC)c2)c1C | 29 | i | 0 | 1 | 10 | 77*
COc1cccc(S(=O)(=O)Nc2ccc3c(c2)[C@@H]2C[C@H](CC(=O)NCCc4ccccc4)O[C@H](CO)[C@@H]2O3)c1 | / | 1 | 3 | -1 | 25 | /
COC(=O)CSc1nc(SCc2ccc(C)cc2)nc2c1CCCC2 | 13 | 0 | -1 | / | 58* | 12
COc1ccc(/C=N/n2c(-c3cc(C)[nH]n3)n[nH]c2=S)cc1 | -17 | -1 | / | 4 | 2 | -1
C#CCN(C[C@H]1[C@H](OC(=O)NC2CCCC2)[C@H](OC(=O)NC2CCCC2)C[C@@H](C(=O)OC)[C@H]1C(=O)OC)S(=O)(=O)c1ccc(C)cc1 | / | 0 | 1 | -2 | 18 | /
Cc1ccc(NS(=O)(=O)c2cc(C(=O)N3CCN(CCO)CC3)ccc2C)cc1 | / | -4 | -2 | 1 | 2 | -1

Compound activity from PubChem BioAssay.
